We go through 64 compounds from PubChem BioAssay AID651965 (National Center for Advancing Translational Sciences (NCATS), 2013).

Among all 340,000 compounds or so, about 6,400 (1.9%) were called active. Entries that show only a call come without a potency. Not shown: some 4% with an inconclusive outcome. Calls follow the shape of the dose curve; as a rule, active = well fitted falling curve with a large enough effect; inconclusive = small, poorly fitted or top-dose-only effect; inactive = no such curve, though single readings can be large or run the other way. For the sample, actives were picked, then their nearest neighbours and some compounds at random.
Potency is read from the fitted curve at half-maximal effect.

Chain of ATP-dependent Clp protease proteolytic subunit (Bacillus subtilis (strain 168)) (P80244 whole entry, looked up): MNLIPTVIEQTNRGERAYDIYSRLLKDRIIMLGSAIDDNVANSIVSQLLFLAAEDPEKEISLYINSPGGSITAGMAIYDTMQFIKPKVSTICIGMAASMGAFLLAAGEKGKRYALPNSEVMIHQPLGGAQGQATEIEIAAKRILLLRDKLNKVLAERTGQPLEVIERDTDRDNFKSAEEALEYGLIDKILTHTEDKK

This assay addresses ATP-dependent Clp protease proteolytic subunit (Bacillus subtilis (strain 168)) (UniProt P80244). Put plainly: qHTS Assay for Activators of ClpP. Also: the source files actives as falling curves though it sought activators and does not explain the sign; nearly all actives have a fitted effect of over 65% in size. The conditions noted are these: purified B. subtilis ClpP, FRET peptide cleavage, 20 min; series mostly up to 57.5 µM. An excerpt: The Clp protease proteolytic subunit (ClpP) is the core unit of the Clp complex belonging to the peptidase family S14 that hydrolyzes protein into small peptides in the presence of ATP and magnesium. It is ubiquitously expressed and is the major protease in bacteria. […] Unlike common antibiotics that simply interfere with the essential enzyme activity, ADEP binding activates the ClpP core in the absence of the regulatory Clp-ATPases leading to uncontrolled proteolysis and eventually cell death. Activators binding to the docking site on ClpP can also block formation of the ClpXP and ClpA/C-P holoenzyme complexes interfering with the normal biological functions of ClpP and thus have the potential to become new anti-microbials.
To identify activators of ClpP, a FRET based quenching reversal assay was developed using a purified B. subtilis ClpP and a decapeptide substrate (FRET-FV). The FRET-FV is tagged with a fluorescent molecule amino benzoic acid (donor) at the N-terminus and a nitrotyrosine quencher (acceptor) at the C-terminus. FRET-FV cleaves upon activation of ClpP with ADEP treatement and reverses the quenching effect of the nitrotyrosine causing an increase in fluorescence emission signal at 430nm. This assay was used to screen the Molecular Libraries Small Molecule Repository (MLSMR).
NIH Molecular Libraries Probe Production Centers Network [MLPCN]
NIH Chemical Genomics Center [NCGC]
Assay Submitter (PI): Michael Maurizi, National Cancer Institute
Two and a half microL/well of purified enzyme solution (final concentrations 10 microg/mL B. subtilis ClpP in 100 mM Tris/HCl pH8, 100 mM KCl, 0.05% low protease BSA, 2.5% glycerol, 0.01% Tween-20 buffer) was dispensed into 1536-well assay plates (Greiner, black solid, medium-binding plates) with Aurora Discovery BioRAPTR Flying Reagent Dispenser (FRD, Beckton-Dickenson). Compound solution (23 nL) was transferred to the assay plate using Kalypsys pin tool equipped with a 1536-pin tool. […] FRET signals at time 0 and after 20 min room temperature incubation were obtained using the PerkinElmer Envision plate reader with 320nm excitation and 430nm emission filters. Delta FRET value (Time 20 - Time 0) was calculated and normalized to the delta FRET value of positive control ADEP (5.8 microM final concentration) and negative control DMSO and no enzyme wells.
For orientation: Quantitative high-throughput screening tests each substance at several concentrations.
As for `COc1ccc(-c2nc(CS(=O)CC(=O)N3CCC4(CC3)OCCO4)c(C)o2)cc1` (centres undefined), the Potency is 31.6 µM (active).
On to `O=C(Nc1ccc(Cl)cc1C(=O)c1ccccc1)c1cc(Cl)cc(Cl)c1`, for which the Potency entry is “inactive”.
As to `S=C(NCCc1ccccc1)N1Cc2cc(N3CCOCC3)ccc2-n2nncc2C1`, the Potency result is “inactive”.
Turning to `c1ccc(N2Cc3ccccc3-n3nncc3C2)nc1`, the Potency result is “inactive”.
For `Cc1ncoc1C(=O)NCC1=C(c2cccc3ccccc23)C[C@@H]2CC[C@H]1N2Cc1ccco1`, the Potency result was “inactive”.
Regarding `CN(C)C(=O)Oc1ccc2c(c1)O/C(=C\c1ccccc1)C2=O`, the Potency result is “inactive”.
On to `COc1cccc(C(c2nnnn2-c2ccc3c(c2)OCCO3)N2CCC3(CC2)C(=O)NCN3c2ccccc2)c1OC` (centres undefined), for which the Potency entry is “inactive”.
As to `O=c1c2ccccc2[nH]c(=S)n1-c1cccc(Cl)c1`, the Potency entry was “inactive”.
Then `CCOC(=O)[C@]12Cc3cc(OC)ccc3[C@H]1N(C(C)C)C(=O)c1ccccc12`, with “inactive”; and `CCOC(=O)c1c(N)n(CCN2CCOCC2)c2nc3ccccc3nc12`, with 25.1 µM (active).
Consider `CC(C(=O)Nc1ccc(Cl)cc1Cl)N1CC=C(c2ccccc2)CC1` (centres undefined), for which the Potency is 28.2 µM (active).
`CSCCC(c1nnnn1C(C)(C)C)N1CCC(n2c(=O)[nH]c3ccccc32)CC1` (centres undefined): the Potency result was “inactive”.
The same measure for `CC(=CCOc1ccc2ccc(=O)oc2c1)C1=CC(=O)C(C)(C)O1`: “inactive”.
For `C[C@H]1CN([C@@H](C)CO)C(=O)CCCn2nncc2CO[C@H]1CN(C)C(=O)Oc1cccc2ccccc12`, the Potency entry was “inactive”.
`CCOc1ccc(-c2cc(C)n3nc(C(=O)Nc4ccc(C)c(C)c4)cc3n2)cc1`: the Potency is 3.55 µM (active).
Then `CCOC(=O)c1cccc(C2=C(CNC(=O)c3ccncc3)[C@H]3CC[C@@H](C2)N3Cc2ccccc2)c1`, with “inactive”.
Turning to `O=C(NC1CCCCC1)N1Cc2cc(N3CCCCC3)ccc2-n2nncc2C1`, the Potency result was “inactive”.
For `COc1ccc(S(=O)(=O)NCc2ccc(C(=O)N3CCC4(CC3)OCCO4)cc2)cc1`, the Potency entry was “inactive”.
The same measure for `Cc1ccc(-c2cc(C(=O)N3CCC4(CC3)OCCO4)no2)cc1`: “inactive”.
On to `O=C(O)/C=C/c1ccc2c(c1)OCO2`, for which the Potency entry is “inactive”.
Then `O=C(c1cc(S(=O)(=O)N2CCOCC2)ccc1F)N1CCC2(CC1)OCCO2`, with “inactive”; and `O=C(c1cc(-c2ccncc2)nc2ccccc12)N1CCC2(CC1)OCCO2`, with 28.2 µM (active); and `Cc1ccc(Cn2c(C)c3cnn(CC(=O)N4CCC5(CC4)OCCO5)c(=O)c3c2C)cc1`, with “inactive”.
As to `CC(=O)OC1C2(CC3N4C(=O)C5(CO)SSC4(CC31O)C(=O)N5C)OC(C)C(C)(C)C2=O` (centres undefined), the Potency entry is “inactive”.
On to `CC(=O)NCC1=C(c2ccc3ccccc3c2)C[C@@H]2CC[C@H]1N2Cc1ccco1`, for which the Potency result was “inactive”.
Then `O=P(OC1=CCCCC1)(c1ccccc1)c1ccccc1`, with “inactive”.
As for `COC(=O)COc1cc(C)cc2oc(=O)c3c(c12)CCCC3`, the Potency entry is “inactive”.
Turning to `CCOC(=O)[C@]12Cc3ccccc3[C@H]1N(C1CCCCC1)C(=O)c1cc(OC)ccc12`, the Potency entry is “inactive”.
Consider `CC1C(=O)OC2CCN3CC=C(COC(=O)C(C)(O)C1(C)O)C23` (centres undefined), for which the Potency entry is “inactive”.
The same measure for `CCn1cc(CN2CCCC(C(=O)c3cccc(C(F)(F)F)c3)C2)cn1` (centres undefined): “inactive”; for `CCOC(=O)c1c(-c2ccccc2)oc2ccc(OC(=O)N(C)C)cc12`: 3.16 µM (active).
On to `CCOC(=O)c1c(N)n(Cc2ccccc2)c2nc3ccccc3nc12`, for which the Potency is 28.2 µM (active).
For the compound `Cc1nc2nc(C)c(CCC(=O)N3CCC4(CC3)OCCO4)c(C)n2n1`, the Potency result is “inactive”.
Turning to `CN(C)C(=O)Oc1ccc(OCc2cccc[n+]2C)cc1`, the Potency result was “inactive”.
For `O=C(c1cc2nc(-c3ccccc3)cc(-c3ccccc3)n2n1)N1CCC2(CC1)OCCO2`, the Potency was 35.5 µM (active).
For `COc1ccc(NC(=O)N2Cc3ccccc3-n3nncc3C2)cc1`, the Potency entry was “inactive”.
Regarding `CCN1CCN(C(=O)Cc2coc3cc(C)cc(C)c23)CC1`, the Potency result was “inactive”.
`COC(=O)C1=C(c2ccc(OCc3ccccc3)cc2)C[C@@H]2CC[C@H]1N2C(=O)NCc1cccc(F)c1`: the Potency result was “inactive”.
With `CCOc1ccc(CNC(=O)c2cccc(Nc3nc4ccccc4n4nnnc34)c2)cc1OC`, the Potency result is “inactive”.
Turning to `COC(=O)C[C@H]1CC[C@H]2NC[C@@H](O)COC[C@@H]2O1`, the Potency entry was “inactive”.
Then `COC(=O)C1=C(c2ccccc2)C[C@@H]2CC[C@H]1N2C(=O)NCc1ccco1`, with “inactive”; and `O=C(NCC1=C(c2ccc3ccccc3c2)C[C@@H]2CC[C@H]1N2Cc1ccco1)c1cccs1`, with “inactive”; and `C[C@H]1CN([C@@H](C)CO)C(=O)CCCn2nncc2CO[C@H]1CN(C)C(=O)Oc1ccccc1`, with “inactive”.
Then `CN1CCN(C(=S)SCC(=O)Nc2ccc(Cl)cc2C(=O)c2ccccc2)CC1`, with “inactive”; and `COC1C(O)C(C)OC(OC2CCC3(C=O)C(CCC4C3CCC3(C)C(C5=CC(=O)OC5)CCC43O)C2)C1O` (centres undefined), with “inactive”.
As for `COc1cc(Cn2c(N)c(C(=O)NCc3ccco3)c3nc4ccccc4nc32)cc(OC)c1OC`, the Potency is 28.2 µM (active).
In the case of `Cc1cc(OCc2cc(C(=O)O)oc2C)c2c3c(c(=O)oc2c1)CCCC3`, the Potency was 28.2 µM (active).
`ClCCN(CCCl)c1ccc(C=Nc2ccc(/C=C/c3ccnc4ccccc34)cc2)cc1`: the Potency entry was “inactive”.
Take `O=c1[nH]c2ccccc2n1C1CCN(C(c2ccccc2)c2nnnn2Cc2ccccc2)CC1` (centres undefined): the Potency entry is “inactive”.
As for `c1cc2c(cc1C1OCC3C(c4ccc5c(c4)OCO5)OCC13)OCO2` (centres undefined), the Potency result was “inactive”.
Then `O=C(CCCn1c(=O)[nH]c2cc(Cl)ccc2c1=O)N1CCC2(CC1)OCCO2`, with 28.2 µM (active); and `CCC(C)(O)C(=O)OC1C(=O)OC2CC3C(C)=CC(=O)C(O)C3(C)C3C4(O)OCC23C1C(C)C4O` (centres undefined), with “inactive”; and `Cc1cccc(-n2c(C)nc3cc(C(=O)N4CCC5(CC4)OCCO5)ccc32)c1`, with “inactive”.
As for `CCN(CC)CCOC(=O)c1cc2cc(COC)ccc2o1`, the Potency was 28.2 µM (active).
Then `COc1ccc(NC(=O)N2CCC3(CC2)OCCO3)c(OC)c1`, with “inactive”.
With `COc1ccc(C2C=C(C)Oc3c2c(=O)oc2ccccc32)cc1OC` (centres undefined), the Potency entry is “inactive”.
With `COc1cc([C@@H]2c3cc4c(cc3[C@H](OC(C)=O)[C@H]3COC(=O)[C@H]23)OCO4)cc(OC)c1OC`, the Potency entry was “inactive”.
The same measure for `O=C(c1ccccc1[N+](=O)[O-])N1CCC2(CC1)OCCO2`: “inactive”; for `Fc1ccc(C2N3CCCN23)cc1` (centres undefined): 28.2 µM (active); for `COC(=O)C1=C(c2ccc(OCc3ccccc3)cc2)C[C@@H]2CC[C@H]1N2C(=O)NCc1ccc(Cl)cc1`: “inactive”.
As for `CC/C(=N\NC(=O)c1ccccc1O)c1c(O)n(Cc2ccccc2)c(=O)[nH]c1=O`, the Potency result was “inactive”.
In the case of `COc1ccc(-n2nnnc2C(c2cccc3ccccc23)N2CCC(n3c(=O)[nH]c4ccccc43)CC2)cc1` (centres undefined), the Potency result is “inactive”.
For the compound `O=c1[nH]c2ccccc2n1C1CCN(C(c2ccnc3ccccc23)c2nnnn2Cc2ccccc2)CC1` (centres undefined), the Potency result is “inactive”.
For the compound `COc1cc(C(=O)N2Cc3ccc(Br)cc3-n3nncc3C2)cc(OC)c1OC`, the Potency entry was “inactive”.
